Assay results taken from PubChem BioAssay AID463173 (ICCB-Longwood Screening Facility, Harvard Medical School, 2010).
The whole screen tested about 52,000 compounds, of which about 4,300 (8.3%) were called active. What follows is part of a selection rich in actives, with near analogues and random picks from the rest. A number with no mark means an inactive call. Rule as the data show it: active = survival mostly below about 52% (no sharp cut-off); inactive = mostly above about 56%.

What follows are compounds tested on DeltatarO mutant (assay: growth inhibition of S. aureus wild type versus tarO mutant, primary screen, teichoic acid synthesis inhibitors, RN4220, OD600 (AID 463173)). Conditions: OD600, 18 h, active compounds read low, screened at 18.75 µg/mL (by protocol).

SMILES | survival
O=C(O)c1cccc(N=C2NC(=O)C(CO)(CO)S2)c1 | 89%
CCCn1ccc2c(OCC(=O)Nc3ccc(C(F)(F)F)cc3)cccc2c1=O | 75%
Cc1nc(N2C(=O)c3oc4ccccc4c(=O)c3C2c2cccc(OCCC(C)C)c2)sc1C (centres undefined) | 59%
CCc1ccc(NCc2cccn2-c2nnc(N3CCCCCC3)s2)cc1 | -6% (active)
O=S(=O)(c1cc(Br)c(Br)s1)N1CCN(c2ccccc2)CC1 | 72%
O=C(Cn1c(=O)n(-c2ccccc2)c(=O)c2ccc(C(=O)NCc3ccc4c(c3)OCO4)cc21)Nc1ccc(Br)cc1F | 117%
O=C(COCc1cc(-c2ccc(F)cc2)on1)Nc1cc(Cl)cc(Cl)c1 | 144%
COc1cccc(C2c3c(-c4ccccc4O)n[nH]c3C(=O)N2Cc2cccnc2)c1 (centres undefined) | 84%
Cc1ccc(-c2noc(CN(C(=O)c3ccc(C(C)(C)C)cc3)C(C)C)n2)cc1 | -4% (active)
O=C(Nc1cccc(O)c1)c1cc2nc(-c3ccc(Br)cc3)cc(C(F)(F)F)n2n1 | 120%
Cc1ccc(CNC(=O)C(=O)NCC(c2ccc3c(c2)OCO3)N2CCOCC2)cc1 (centres undefined) | 64%
Cn1c(SCC(N)=O)nnc1-c1ccc(S(=O)(=O)N2CCCC2)cc1 | 79%
Cc1cccc(S(=O)(=O)c2cn(Cc3ccccc3)c3cc(N4CCCCC4)c(F)cc3c2=O)c1 | 82%
CC1CCN(S(=O)(=O)c2ccc3c(c2)N(CC(=O)NC(C)C)C(=O)CO3)CC1 | 76%
O=S(=O)(Nc1ccc(-c2ccc(N3CCCC3)nn2)cc1)c1ccc(C(F)(F)F)cc1 | 72%
CCOc1ccccc1-c1nc(SCC(=O)c2ccc(OC)c(Br)c2)n[nH]1 | 53%
CCN(C(=O)Cc1nc(-c2ccc(OC)cc2)no1)c1cccc(Cl)c1 | 83%
Cc1cc(C(=O)Nc2c(C)nn(Cc3ccc(F)cc3)c2C)no1 | 156%
CC(C)(C)NC(=O)CSc1nc(-c2ccc(F)cc2)cc(C(F)(F)F)n1 | 72%
CC1=C(c2ccc(C(C)C)cc2)S(=O)(=O)N=C1N1CCN(c2ccc(F)cc2)CC1 | 74%

SMILES | survival
Cc1ccc(OCC(=O)OCc2cc(=O)n3nc(C4CCCCC4)sc3n2)cc1 | 120%
CN1C(=O)Cc2cc(S(=O)(=O)CCC(=O)Nc3ccc(OC(F)(F)F)cc3)ccc21 | 71%
CCC(=O)N1c2ccc(S(=O)(=O)CCC(=O)N3CCN(c4cc(C)ccc4C)CC3)cc2CC1C (centres undefined) | 85%
CCc1ccc(NC(=O)c2sc3nc4c(cc3c2N)CN(CC)CC4)cc1 | 49% (active)
CC(C)(C)C1CCc2c(sc(NC(=O)c3ccccc3F)c2C(=O)N2CCCCC2)C1 (centres undefined) | -5% (active)
Cc1ccc2nc(COc3cccc(NC(=O)Nc4ccc(C)c(Cl)c4)c3)cc(=O)n2c1 | 25% (active)
CC(C)CCNC(=O)c1c2c(nc3ccccc13)C(=O)N(C1CCCCC1)C2 | 101%
Cn1nc(-c2ccccc2F)c2cc(C(=O)NCc3ccccc3Cl)sc21 | 56% (active)
Cc1ccc(-n2nc3ccc(NC(=O)COc4ccccc4C)cc3n2)cc1 | 72%
CCn1c(C(=O)Nc2c(C)cccc2C)cc2sc(Cl)cc21 | 60% (active)
O=C(Nc1cccs1)Nc1cc(C(F)(F)F)ccc1Cl | 11% (active)
Cc1noc2ncnc(N3CCCC(C(=O)Nc4cccc(C(F)(F)F)c4)C3)c12 (centres undefined) | 93%
Cc1cc(C)cc(-n2c(SCC(=O)N3CCCCC3)nc3c([nH]c4ccccc43)c2=O)c1 | 88%
COc1cccc(-c2ncnn2-c2sc3c(c2C#N)CCCCC3)c1OC | 86%
Cc1ccc2c(c1)N(CCC(=O)NCc1ccc(F)cc1)C(=O)CO2 | 62%
CCOC(=O)c1c(-c2ccccc2)csc1NC(=O)c1cc(-c2ccc(C)c(F)c2)on1 | 52% (active)
Cc1ccc(-n2cc(C(=O)OCc3ccc(Cl)cc3)c3ccccc3c2=O)cc1 | 67%
CCOC(=O)c1cnc2ccc(C)cc2c1Nc1ccc(OCc2ccccc2Cl)cc1 | 2% (active)
O=C(Nc1ccc(Cl)cc1)N1CCC(CN2CCCC2)CC1 | 84%
COc1ccc(CN(Cc2ccco2)c2cnc(S(C)(=O)=O)nc2C(=O)Nc2ccc(C)cc2C)cc1 | 48%

SMILES | survival
COc1ccc(OCc2ccc(-c3nc(C#N)c(N4CCCCC4)o3)o2)cc1 | 42% (active)
COc1ccc(OC)c(NC(=O)c2c(C)oc3ncnc(N4CCOCC4)c23)c1 | 134%
CCC(C(=O)Nc1cccc(-c2nc3cccnc3s2)c1C)c1ccccc1 (centres undefined) | 92%
CCN(c1cc(C)cc(C)c1)S(=O)(=O)c1nnc(NC(=O)c2ccccc2C)s1 | 49%
CCn1ccc2cc(S(=O)(=O)N3CCC(C(=O)NCC(C)c4ccccc4)CC3)ccc21 (centres undefined) | 94%
CCc1cccc(NC(=O)CSc2n[nH]c(-c3ccccc3Cl)n2)c1 | 66%
COc1cc2[nH]c(=O)n(CCCCCC(=O)N3CCN(c4cccc(C(F)(F)F)c4)CC3)c(=O)c2cc1OC | 83%
Cc1c(C(=O)N(Cc2ccc(N(C)C)cc2)Cc2ccco2)oc2cc(Br)ccc12 | 68%
Cc1c(C(=O)Nc2ccncc2)oc2ccccc12 | 98%
CCc1ccccc1NC(=O)Cn1c(=O)n(CCc2ccccc2)c(=O)c2ccccc21 | 89%
CCCN1c2cccc3cccc(c23)S1(=O)=O | 101%
O=C(O)CCc1ccc(-c2ccccc2)n1-c1ccc(C(=O)O)cc1 | 131%
CCn1c(CNC(=O)c2ccc(OC)cc2)nnc1SCC(=O)Nc1cc(C)ccc1C | 112%
COc1cc(SC)ccc1C(=O)N1CCn2c3c(c4cc(C)ccc42)CCCC31 (centres undefined) | 70%
COc1ccc(CNC(=O)C2CCCN(S(=O)(=O)c3ccc4c(ccn4C)c3)C2)c(OC)c1 (centres undefined) | 25% (active)
CC(C)CC(=O)Nc1cccc(-c2cn3cccnc3n2)c1 | 83%
Nc1nonc1-c1nc2ccccc2n1CC(=O)Nc1cccc(C(F)(F)F)c1 | 95%
O=C(Nc1ccc(C(=O)OCc2cc(=O)n3ccsc3n2)cc1)c1cccc(F)c1 | 102%
COc1ccc(OC)c(NC(=O)C2CCN(S(=O)(=O)c3ccc(C)cc3)CC2)c1 | 50%
